Assay outcomes: PubChem, National Center for Advancing Translational Sciences (NCATS)
The list is not random: actives were taken first. Their share in the collection is about 12%.
PLK1 PBD block – inhibitors of human PLK1 polo-box domain binding. 360,000 tested, 2.8% active. P53350. Potency, µM, for inactives: max response, negative = inhibition, hits mostly inhibitors. Plk1 PBD binding of FITC phosphopeptide, fluorescence polarization. AID 720504; further: potency means the concentration at half of the fitted maximal effect; series mostly up to about 57 µM; on the % scale 0 is the no-effect control and ±100 the full control effect; nearly all actives have a fitted effect of over 65% in size
Target sequence (P53350 whole entry, looked up, the tested form may be a part): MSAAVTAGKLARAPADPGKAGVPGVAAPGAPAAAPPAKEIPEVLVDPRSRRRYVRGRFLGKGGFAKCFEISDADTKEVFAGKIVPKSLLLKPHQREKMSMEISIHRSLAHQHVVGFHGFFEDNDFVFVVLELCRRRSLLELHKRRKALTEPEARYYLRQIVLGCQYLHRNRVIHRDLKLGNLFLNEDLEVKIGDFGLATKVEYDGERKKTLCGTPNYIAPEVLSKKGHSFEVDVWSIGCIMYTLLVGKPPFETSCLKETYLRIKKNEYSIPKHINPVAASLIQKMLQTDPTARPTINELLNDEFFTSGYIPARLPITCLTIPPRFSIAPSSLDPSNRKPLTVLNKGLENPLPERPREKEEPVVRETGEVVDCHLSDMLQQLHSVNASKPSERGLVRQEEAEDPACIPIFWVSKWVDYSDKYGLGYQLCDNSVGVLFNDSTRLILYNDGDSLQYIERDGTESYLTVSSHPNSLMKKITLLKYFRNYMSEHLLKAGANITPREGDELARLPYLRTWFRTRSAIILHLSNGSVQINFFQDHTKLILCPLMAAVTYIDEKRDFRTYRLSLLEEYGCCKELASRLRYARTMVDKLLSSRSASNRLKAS
G9a block – inhibitors of human histone lysine methyltransferase G9a; G9a H3K9 monomethylation, AlphaScreen, 2 h; Potency, µM (doses to about 102 µM), inactives show top-dose activity, negative = inhibition, actives largely listed as inhibitors; 350,000 tested, 8.8% active; further: potency means the concentration at half of the fitted maximal effect; on the % scale 0 is the no-effect control and ±100 the full control effect; nearly all actives have a fitted effect of over 75% in size
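Compounds were preincubated with 20 nM G9a for 15 min, after which biotinylated H3K9 peptide (500 nM) and SAM (20 uM) started a 2 h room-temperature reaction. Monomethylated product was quantified by antibody-based AlphaScreen chemiluminescence.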
BAZ2B block – BAZ2B (human) inhibition | 360,000 tested, 4.4% active | AID 504333 | Potency, µM (doses to about 114 µM), inactives show at the top dose activity change, negative = inhibition, actives largely listed as inhibitors | Q9UIF8 | AlphaScreen BAZ2B-H3K14Ac peptide displacement; further: potency means the concentration at half of the fitted maximal effect; on the % scale 0 is the no-effect control and ±100 the full control effect; nearly all actives have a fitted effect of over 60% in size
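AlphaScreen luminescence quantifies BAZ2B engagement of H3K14Ac peptide; the protein and biotinylated peptide are both at 50 nM final, buffer PBS pH 7.4 with 0.01% Tween-20, all steps at room temperature.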
JMJD2A Tudor inh – blocks the human JMJD2A Tudor domain | AID 504339 | 390,000 tested, 4.4% active | AlphaScreen JMJD2A-Tudor / H3K4me3 peptide binding | Potency, µM (titrated, usually from 114 µM), for the others: at the top dose activity change, negative = inhibition, actives largely listed as inhibitors | O75164; further: potency means the concentration at half of the fitted maximal effect; on the % scale 0 is the no-effect control and ±100 the full control effect; nearly all actives have a fitted effect of over 50% in size
HP1b binding inh – blocks HP1-beta chromodomain binding to methylated histone tails; P83916; AlphaScreen HP1-beta / biotin-H3K9me3 peptide binding; Potency, µM (series often up to 114 µM), inactives show top-dose activity change, negative = inhibition, usual class: inhibitors; 390,000 tested, 0.56% active; AID 540317; further: potency means the concentration at half of the fitted maximal effect; nearly all actives have a fitted effect of over 70% in size
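Compound inhibition of the preformed complex between 50 nM HP1-beta and 50 nM biotinylated H3K9me3 peptide was read by AlphaScreen. Buffer was PBS pH 7.4 with 0.01% Tween-20. Incubations ran 30 min at room temperature, with 10 ug/mL donor/acceptor beads.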
PI5P4Ka inh – blocks human PI5P4K alpha kinase activity | P48426 | PI5P4Kalpha enzyme, ADP-Glo luminescence, 60 min; stronger effect = lower value | max response, % | 330,000 tested, 1.2% active | AID 652105; active means max response of -50% or lower; inconclusive means between -30% and -50%; inactive means -30% or higher; further: value at the top dose of about 77 µM; on the % scale 0 is the no-effect control and ±100 the full control effect
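Enzyme plus substrate dispensed, test compounds pinned in, then ATP (5 microM final) added. After 60 min at RT, ADP-Glo reagent 1 for 45 min and reagent 2 for 30 min preceded luminescence imaging.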
* hit, by the source's call; ? = inconclusive; . = not tested or not shown; ! = not confirmed by another sample; [ ] = remark or other dose. Unless noted, the call rests on the fitted dose curve; in most records, active means well fitted curve in the direction sought with a large enough effect; inconclusive means small, poorly fitted or top-dose-only effect, or another doubt; inactive means no such curve, though single readings can be large; an effect the other way counts as inactive or inconclusive.

SMILES	PLK1 PBD block	G9a block	BAZ2B block	JMJD2A Tudor inh	HP1b binding inh	PI5P4Ka inh
COc1ccc(OC)c(/C=N/OC(=O)Nc2ccc(Cl)cc2)c1	-3%	11%	1%	-4%	49%	9
CCOP(=O)(OCC)C1(O)C(=O)Nc2ccccc21 (stereo unspecified)	-12%	9%[59 µM]	-5%	-19%	17%	-7
CCN1CCN(c2ccc(N)cc2C)CC1	-8%	32µM*	?	?	-14%	-8
CCOc1ccccc1N=C1SCCCN1C	0%	5µM*	3%	79µM*	31%	.
COc1ccc(C(=O)C(C)(C)NO)cc1	-13%	?	?	50µM*	?	3
CCC1(c2ccccc2)CCC(=O)NC1=O (stereo unspecified)	.	8%[59 µM]	.	.	.	.
CN1C(=O)C(Cc2c[nH]c3ccccc23)C(=O)N(C)C1=O	.	13µM*	-5%	.	.	.
CCC1(c2ccccc2)C(=O)N(C)C(=O)N(C)C1=O	-7%	8%[59 µM]	9%	-6%	32%	.
Cc1ccc(C)c(S(=O)(=O)Nc2ccc3c(c2)CCCN3C(=O)c2cccs2)c1	.	?	-26%	-17%	14%	.
COC1C(O)C(C)O[C@H](OC2CC[C@@]3(C=O)C4CC[C@]5(C)C(C6=CC(=O)OC6)CC[C@@]5(O)C4CC[C@@H]3C2)C1O (stereo partly specified)	.	-7%[2.33 µM]	.	.	.	.
Cc1ccc2[nH]c(=S)n(-c3cccnc3)c(=O)c2c1	-2%	45µM*	1%	?	20%	-2
COc1ccccc1OCC(=O)N1CCCC(N2CCN(c3ccc(F)cc3)CC2)C1 (stereo unspecified)	2%	-12%	-17%	-10%	9%	-5
COc1ccc2[nH]c(C)c(CCNCc3cc(OC)c(OC)c(OC)c3)c2c1	-5%	22µM*	79µM*	2.8µM*	?	5
CCCc1[nH]nc2c1C(c1ccc(OC)c(Cn3nnc4ccccc43)c1)C(C#N)=C(N)O2 (stereo unspecified)	12µM*	-46%[59 µM]	-31%	?	-19%	-22
O=C(COC(=O)c1cccnc1Cl)NCCc1ccc(F)cc1	0%	.	.	0%	46%	0
CCCN(CC#CCOc1ccc(OC)cc1)CCC	-8%	8.9µM*	56µM*	6.3µM*	-47%	2
C=CCn1c(O)c(C(C)=Nc2cccc(C(=O)O)c2)c(=O)[nH]c1=O	-7%	50µM*	-37%	1%	17%	-18
CC1=Nc2ccccc2/C1=C/c1c(O)n(C)c(=O)[nH]c1=O	?	.	-4%	-20%	12%	-4
Oc1ccc(/C=N/NP(=S)(c2ccccc2)c2ccccc2)cc1	24µM*	?	?	?	?	-14
Cc1nnc(NC(=O)c2cccn(Cc3cccc([N+](=O)[O-])c3)c2=O)s1	.	-6%[59 µM]	1%	-18%	-11%	.
COc1ccc(OCC(=O)N2CCN(Cc3c[nH]c4ccccc34)CC2)cc1	-6%	3.5µM*	.	3.5µM*	?	-6
O=c1[nH]c(N2CCN(Cc3ccc4c(c3)OCO4)CC2)nc2c1CCC2	-6%	1%[12.7 µM]	4%	-12%	40%	0
C#CC(C)(O)CC (stereo unspecified)	.	5%[12.7 µM]	.	.	.	.
Cc1cc(C=C2C(=O)N(C)C(=S)N(C)C2=O)c(C)n1C1CCCC1	?	11µM*	?	?	-11%	-14
c1cnc(N2CCNCC2)nc1	-17%	18µM*	?	?	43%	-4
CN[C@H](CC(C)C)C(=O)N[C@H]1C(=O)N[C@@H](CC(N)=O)C(=O)N[C@H]2C(=O)N[C@H]3C(=O)N[C@H](C(=O)N[C@H](C(=O)O)c4cc(O)cc(O)c4-c4cc3ccc4O)[C@H](O)c3ccc(c(Cl)c3)Oc3cc2cc(c3O[C@@H]2O[C@H](CO)[C@@H](O)[C@H](O)[C@H]2O[C@H]2C[C@](C)(N)[C@H](O)[C@H](C)O2)Oc2ccc(cc2Cl)[C@H]1O	.	38%[12.7 µM]	.	.	.	.
